For 61 compounds, inhibition results are on record in PubChem BioAssay AID2732 (Emory University Molecular Libraries Screening Center, 2010).

Hit rate of the full screen: of about 220,000 compounds, about 8,200 (3.7%) were called active. This is one part of a sample in which actives are shown more often than they occur.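 The calls were made as follows: active = compounds that reduced the stress-induced luciferase reporter signal by more than about 70% of percent inhibition (limit read from the data); inactive = the rest.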

The assay is described as follows: blockers of ER-stress CHOP reporter expression – cell-based, unfolded protein response, luciferase reporter, primary screen (AID 2732).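 Also: 0% = tunicamycin plus vehicle and 100% = wells without tunicamycin.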 Particulars: CHO-K1 CHOP-promoter luciferase, tunicamycin-induced, 15-18 h; at 10 µM; hits give high values.
A word on the inhibition: it is the change of the read-out against control, counted positive when it falls. Turning to `CCN(CC)CCCNC(=O)CCc1ccccc1`, the inhibition is 0.68% (inactive).
To `Cc1ccc(-n2nc3cc(Cl)c(NC(=O)c4ccco4)cc3n2)cc1` belongs -26.1% (inactive); to `O=C(O)CCc1cccnc1`, 16.7% (inactive); to `COc1ccc(C(CCNCc2ccccc2F)c2ccc(F)cc2)cc1` (stereo unspecified), 79.4% (active).
With `COc1ccc(OC)c(NC(=O)N[C@H](Cc2ccccc2)C(=O)NN)c1`, the inhibition was 17.5% (inactive).
On to `CCCc1cc(-c2nc(-c3ccc(C)cc3)cs2)ccn1`, for which the inhibition was 39.6% (inactive).
`CCOC(=O)Nc1ccc(NC(=O)OCC)cc1`: the inhibition is 26.9% (inactive).
To `Cc1ccc(C2=NN(C)c3nc4ccccc4n3C2)cc1` belongs 86.3% (active); to `CCCn1c(C)cc(C(=O)COC(=O)c2c(C)nn(-c3ccccc3)c2C)c1C`, 52.2% (inactive); to `Cc1ccc(NC(=O)Nc2cccc(C(F)(F)F)c2)nc1`, -25.1% (inactive).
`COc1ccc(CCNC(=O)C(=O)NCC2CCNCC2)cc1OC`: the inhibition is -6.48% (inactive).
To `CCOc1ccc(/C(O)=C2\C(=O)C(=O)N(c3ccc(OC)cc3)C2c2ccccc2[N+](=O)[O-])cc1` (stereo unspecified) belongs -9.44% (inactive); to `O=C(Nc1ccccc1)Nc1nc2ccccc2s1`, -20.1% (inactive); to `S=C(NCC1COc2ccccc2O1)Nc1ccc(Br)cc1` (stereo unspecified), 81.2% (active).
Turning to `O=C1[C@@H]2C(c3cccnc3)=NO[C@@H]2C(=O)N1c1ccc(Cl)cc1Cl`, the inhibition was 19.2% (inactive).
To `O=C(CSc1ccc(/C=N/NC(=O)c2cccc(F)c2)o1)Nc1ccccc1` belongs -10.9% (inactive); to `Cc1cc(N2CCN(c3ccccc3)CC2)nc(N2CCOCC2)n1`, 12% (inactive); to `Nc1nc(Sc2ncccc2[N+](=O)[O-])n[nH]1`, -14.3% (inactive).
Under `COC(=O)c1cc(Cl)c(NC(=O)c2ccco2)cc1OC` stands -8.18% (inactive).
Under `COc1ccc(-c2nn(C)c(=O)c3ccccc23)cc1CNC(=O)C1CCCCC1` stands 4.54% (inactive); under `CCOC(=O)CSc1nccc(N(C)C)c1C#N`, 74% (active).
As to `CN1CCN(c2ncc3c(n2)CC(c2ccccc2F)CC3=O)CC1` (stereo unspecified), the inhibition is 15.3% (inactive).
To `Cc1ccc(Nc2cc(C)nc3c(C)ccc([N+](=O)[O-])c23)cc1` belongs 71.4% (active); to `Cc1ccc(-c2cc(C(=O)N/N=C/C=C/c3ccccc3)n[nH]2)o1`, 13.4% (inactive).
Consider `N#Cc1c(NCCO)ccc([N+](=O)[O-])c1NCCO`, for which the inhibition was 14.8% (inactive).
Under `Cc1ccc(-c2c[n+](=O)c3c(n2[O-])CCC3)cc1` stands 17.5% (inactive); under `CCS(=O)(=O)Nc1cccc(-c2cc(-c3ccccc3)c3cc(C)ccc3n2)c1`, 78.8% (active).
To `S=C(NCc1cccnc1)Nc1ccc(Cl)cc1Cl` belongs 2.87% (inactive); to `O=C(NC(=O)N1CCSCC1)c1c(Cl)cccc1Cl`, 12.1% (inactive).
To `Cc1cc(N2CCN(c3ccc(F)cc3)CC2)n2ncnc2n1` belongs 1.35% (inactive); to `Brc1ccc(-c2noc(-c3ccccc3)n2)o1`, 26.1% (inactive).
As for `O=C(C[n+]1ccc2c(c1)nnn2-c1ccccc1)c1ccc(Cl)cc1`, the inhibition was 34.6% (inactive).
To `O=C(NN1C(=O)C2CCCCC2C1=O)c1ccco1` (stereo unspecified) belongs 6.45% (inactive); to `O=C(Cc1cccc2ccccc12)NCCC1=CCCCC1`, 40.1% (inactive); to `COc1ccccc1OCCC(=O)OCC(=O)NC(=O)NC(C)(C)C`, 44.9% (inactive).
Under `Cc1ccc(OS(=O)(=O)c2ccc(-c3csc(C)n3)s2)c(C)c1` stands 22.5% (inactive); under `FC(F)(F)c1ccc(-n2cn[nH]c2=S)cc1`, 9.71% (inactive).
To `C=CCNC(=S)N1CCc2[nH]c3ccccc3c2C1` belongs 0.96% (inactive); to `CCOC(=O)c1ccc(NC(=O)c2nc[nH]c2C(=O)NCc2ccccc2)cc1`, 94.5% (active).
Take `CN(C)S(=O)(=O)c1cccc(-c2nn(-c3ccccc3)cc2/C=C2\SC(=S)N(CC(=O)O)C2=O)c1`: the inhibition was 4.39% (inactive).
`COC(=O)CN1C(C)=Nc2ccc(Br)cc2C1c1ccccc1` (stereo unspecified): the inhibition is -10.6% (inactive).
Under `CCOc1ccc(/C=N/NC(=O)CSc2ccccn2)cc1O` stands 3.02% (inactive).
Under `Cc1ccc2c(c1)c1ncn(Cc3ccc(F)cc3)c(=O)c1n2C` stands 21.6% (inactive); under `COC(=O)c1cc(C)sc1NC(=O)CC1Nc2ccccc2NC1=O` (stereo unspecified), 51.1% (inactive); under `CC(C)(C)NC(=O)NC(=O)COC(=O)CCC1CCCCC1`, 80.2% (active).
To `COc1ccc(/C=C2\SC(=N)N(c3ccc(F)cc3)C2=O)cc1` belongs 38.3% (inactive); to `Cc1nc2cc(NC(=O)Nc3cccc(F)c3)ccc2n1C`, -0.84% (inactive).
`COc1ccc(C2/C=C\CN(S(=O)(=O)c3cccs3)CC(=O)N2Cc2ccc(F)cc2)cc1` (stereo unspecified): the inhibition is 4.62% (inactive).
Under `CCn1c2ccccc2c2cc(NC(=S)N3CCOCC3)ccc21` stands 30.3% (inactive); under `Nc1ccc(Oc2ccc(Cl)cc2)cc1`, 33.6% (inactive); under `N/C(=N\S(=O)(=O)c1ccc(Cl)cc1)N1CCOCC1`, 13.5% (inactive).
To `C/C(=N/NC(=O)c1ccc(NC(=O)c2ccc(F)cc2)cc1)c1ccccc1` belongs 52% (inactive); to `C/C(=N\NC(=O)c1cc2c(s1)CCC(C)C2)c1cccnc1` (stereo unspecified), 6.64% (inactive).
To `CCOC(=O)C1=C(c2ccc(OC)cc2)C(=O)c2ccccc2C1=O` belongs 102% (active).
Regarding `COCCn1c(SCC(=O)c2[nH]c(C)c(C(C)=O)c2C)nc2ccccc2c1=O`, the inhibition is -9.67% (inactive).
To `O=C(NC(=S)Nc1cccc2c(O)cccc12)c1cccc(Br)c1` belongs 32.1% (inactive); to `COc1cc(SC)ccc1C(=O)Nc1nc(C)cs1`, 95.2% (active); to `Cc1nnc(N/N=C/c2cccs2)[nH]c1=O`, 10.9% (inactive).
To `Cn1c(SCC(=O)Nc2ccc(Br)cc2F)nnc1-c1ccco1` belongs 24.1% (inactive).
To `O=C(NCc1ccccc1)c1ccc(CNc2c(N3CCCC3)c(=O)c2=O)cc1` belongs 3.8% (inactive); to `CCOC(=O)c1cnc(COc2ccccc2Cl)[nH]c1=O`, -0.7% (inactive).
